Measurements as given in PubChem BioAssay (NCI).
The panel holds about 79,000 compounds, 15% with a hit somewhere; the sample as a whole holds those more often. Cut-off read from the data, not from the text of the source: active = growth inhibition above about 70%; inactive = the rest.

What was measured:
[1] = NCI Yeast Anticancer Drug Screen. Data for the rad50 strain (AID 155);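 note: 0% = growth of vehicle-only cultures of the same strain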; details: S. cerevisiae rad50 strain growth inhibition, hits give high values; at 50.0 µM unless noted
Method in brief: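 A DNA repair-deficient yeast mutant serves as the test organism; compound-induced growth inhibition is calculated against vehicle-treated cells.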

[2] = NCI Yeast Anticancer Drug Screen. Data for the mec2-1 strain (AID 157); details: S. cerevisiae mec2-1 strain, hits give high values; at 50.0 µM unless noted
Method in brief: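 Vehicle-treated cultures served as reference for growth inhibition of compound-exposed mec2-1 yeast.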

[3] = NCI Yeast Anticancer Drug Screen. Data for the sgs1 mgt1 strain (AID 161);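 note: 0% = growth of cultures given vehicle only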; details: S. cerevisiae sgs1 mgt1 strain, hits give high values; at 50.0 µM unless noted
Method in brief: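 Inhibition of yeast growth, normalised to vehicle-treated controls, is reported for a strain bearing genetic alterations in DNA damage repair.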

[4] = NCI Yeast Anticancer Drug Screen. Data for the cln2 rad14 strain (AID 165);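 note: 0% = growth equal to vehicle treated cultures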; details: S. cerevisiae cln2 rad14 strain, hits give high values; at 50.0 µM unless noted
Method in brief: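 Each compound was tested on cln2 rad14 yeast. Inhibition of growth was calculated against vehicle-exposed controls.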

[5] = NCI Yeast Anticancer Drug Screen. Data for the bub3 strain (AID 167); details: S. cerevisiae bub3 mutant strain, hits give high values; at 50.0 µM unless noted
Method in brief: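 Inhibition values come from growth of compound-treated mutant yeast normalised to vehicle-treated controls.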

[6] = NCI Yeast Anticancer Drug Screen. Data for the mlh1 rad18 strain (AID 175); details: S. cerevisiae mlh1 rad18 strain growth inhibition, hits give high values; at 50.0 µM unless noted
Method in brief: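 Vehicle-treated cultures served as the reference for growth inhibition in a yeast strain carrying DNA damage repair alterations exposed to each compound.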

Measured: growth inhibition

CO/N=C1/OC(=O)OCC1(c1ccccc1)c1ccccc1
inactive: [1] 5.45% | [2] -3.4% | [3] 2.7% | [4] 11.1% | [5] 6.3% | [6] -3.3%

COc1ccc(C(=O)Oc2ccccc2C(C)=O)cc1
inactive: [1] -2.65% | [2] -7.05% | [3] 0.7% | [4] -24.6% | [5] -5.6% | [6] -12.8%

Cc1ccc2nc(C=Nc3ccccc3Cl)cc(C)c2c1
inactive: [1] -7.4% | [2] -5.85% | [3] -9.3% | [4] 17.8% | [5] -4.45% | [6] 3.2%

N#Cc1c(-c2ccc(Cl)cc2)c(-c2ccc(Cl)cc2)nn(CCOC(=O)CCC(=O)OCCn2nc(-c3ccc(Cl)cc3)c(-c3ccc(Cl)cc3)c(C#N)c2=O)c1=O
inactive: [1] -11.7% | [2] 8.95% | [3] 5.5% | [4] -24.4% | [5] 4.75% | [6] 26.4%

O=[N+]([O-])/C=C/c1cn(CCCCCCCCCCCCn2cc(/C=C/[N+](=O)[O-])c3ccccc32)c2ccccc12
inactive: [1] -1.5% | [2] -24.6% | [3] -3.9% | [4] 6.45% | [5] -19.4% | [6] -13.6%

ONc1ccc2c(c1)C1C(C3C2C2(Cl)C(Cl)=C(Cl)C3(Cl)C2(Cl)Cl)C2(Cl)C(Cl)=C(Cl)C1(Cl)C2(Cl)Cl (stereo unspecified)
inactive: [1] 35.8% | [2] 13.6% | [3] 7.55% | [4] 19.6% | [5] 24.9% | [6] 24.6%

CN(C)c1ccc(C(c2ccc(C(c3ccc(N(C)C)cc3)c3ccc(N(C)C)cc3)cc2)c2ccc(N(C)C)cc2)cc1
inactive: [1] -6.55% | [2] 4.8% | [3] -22.1% | [4] -0.8% | [5] -10.8% | [6] 14.6%

O=C(O)c1ccc([N+](=O)[O-])cc1Br
inactive: [1] 3.5% | [2] -2.85% | [3] -4.65% | [4] -45% | [5] -23.6% | [6] 6.2%

Cc1ccc(S(=O)(=O)CCN2CCN(C)CC2)cc1
inactive: [1] 8.6% | [2] -9.25% | [3] -12.7% | [4] -26% | [5] -2.65% | [6] 1.05%

COc1ccc(/C(CC2OC(=O)c3ccccc32)=N\NC(=O)C[N+](C)(C)C)cc1 (stereo unspecified)
inactive: [1] 6.1% | [2] -10.8% | [3] 0.4% | [4] 7.55% | [5] 12.1% | [6] 8.5%

O=C(Cc1ccc(CC(=O)NCCCCc2ccccc2)cc1)NCCCCc1ccccc1
inactive: [1] 0.75% | [2] -3.25% | [3] -14.9% | [4] -8.85% | [5] -7.9% | [6] 13.1%

COc1ccc(C(c2ccc(OC)cc2)N2C(=O)CCC2C(=O)O)cc1 (stereo unspecified)
inactive: [1] -28.6% | [2] 21.2% | [3] -48.8% | [4] 17.1% | [5] -1% | [6] -12.6%

CC(=O)N1C(=O)c2cccc([N+](=O)[O-])c2C1=O
inactive: [1] -1.6% | [2] -11.9% | [3] -9.55% | [4] 7.15% | [5] -21.7% | [6] 11.4%

COc1ccc2[nH]c3c(C)c4c(c(C)c3c2c1)CN(C)C=C4
inactive: [1] 45.6% | [2] 48.2% | [3] 62.7% | [4] 21.2% | [5] 65.8% | [6] 8.95%

CCCCCCC(CCN(C)C)(C(C)=O)c1ccccc1 (stereo unspecified)
inactive: [1] -3.3% | [2] 3.7% | [3] 1.05% | [4] -3.5% | [5] 6.85% | [6] 11.1%

C=CCOC(=O)CC(=C)C(=O)O
inactive: [1] 18.9% | [2] 31% | [3] 15.8% | [4] -24.8% | [5] 6.2% | [6] 7.55%

CCCCN(CCCC)CC(C(=O)Nc1ccc([N+](=O)[O-])cc1[N+](=O)[O-])/C(C)=N\NC(=S)NN (stereo unspecified)
inactive: [1] 3.55% | [2] -6.8% | [3] 44.7% | [4] 24.8% | [5] 16.2% | [6] 24.4%

CC1CC(=O)Nc2nc3ccccc3n21 (stereo unspecified)
inactive: [1] 7.15% | [2] 6.65% | [3] -25.2% | [4] -44.9% | [5] -21.8% | [6] -28.8%

C[N+](C)(C)CCc1ccc(Cl)cc1
inactive: [1] 10.2% | [2] 7.45% | [3] 9.7% | [4] -3.7% | [5] -0.05% | [6] 21.8%

COC1(OC)C(C#N)=C(c2ccccc2)C1(OC)OC
inactive: [1] -8% | [2] -6.25% | [3] -6.5% | [4] -19.9% | [5] -14% | [6] -6.8%

CC(C)=CCNc1ncnc2c1ncn2CCC(=O)O
inactive: [1] -23.9% | [2] -4.6% | [3] -57% | [4] -4.45% | [5] -9.85% | [6] -28.9%
